About 83,000 compounds went through this panel and 20% of them were active in at least one assay; those are over-represented in the sample as a whole.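 The endpoint reported here, percent growth, reads 100 for growth as untreated, 0 for no net growth and -100 for all cells dead.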 Values without a mark were called inactive. Calls of active or inactive are those of the source. Rule for the calls: active = growth percent below 10; inactive = the rest.
tested on: M14 melanoma; assay: NCI-60 one-dose screen, 48 h (100 = growth as untreated, 0 = no growth, -100 = all killed); conditions: 10 µM

Compound | growth
Nc1nc(N)c(NC(=O)CNc2ccc(C(=O)O)cc2)c(N)n1 | 111%
COc1ccc(-c2nn(-c3cccc(NC(=O)c4cc(C(F)(F)F)cc(C(F)(F)F)c4)c3)cc2-c2ccncc2)cc1Cl | 64%
O=C1/C(=C\c2ccccc2)CN(C(=O)c2ccccc2)C/C1=C\c1ccccc1 | -49.5% (active)
COc1ccc(/C=C2/CN(C(=O)c3ccc(C)cc3)C/C(=C\c3ccc(OC)cc3)C2=O)cc1 | 69.4%
COc1ccc(S(=O)(=O)NCCCNc2nccc(-c3c(-c4ccc(F)cc4)nc4sccn34)n2)cc1 | 57.3%
COc1ccc(-c2cc(-c3ccc(N(C)C)cc3)c(C#N)c(N3CCCC3)n2)cc1 | 73.3%
CCOC(=O)N/N=C\C(C)=N\NC(=O)OCC | 100%
CN(C)Cc1cn(-c2ncc(-c3ccc(C(F)(F)F)cc3)c(NC3CCCCCC3)n2)nn1 | 84.5%
CC(C)=NNc1ncnc2c1ncn2C1OC(CO)C(O)C1O (configuration not stated) | 35.8%
O=C(Nc1cccc(-n2cc(-c3ccncc3)c(-c3ccc(O)c(Cl)c3)n2)c1)c1cc(C(F)(F)F)cc(C(F)(F)F)c1 | 59.6%
CCCC(F)C(=O)O (configuration not stated) | 97.5%
Nc1nc(Nc2ccccc2)n[nH]1 | 96.5%
COc1ccc(-n2c(SCc3cc(OC)c(OC)c(OC)c3)nc3ccc(C)cc3c2=O)cc1 | 53.8%
O=C(Nc1ccc(CN2CCc3nc4cc(O)c(O)cc4cc32)cc1)c1ccc(Cl)c(Cl)c1 | 98.4%
CCOCCOCCOCCOCCOCCOCCOCCOCCOCCO (tested in a mixture with another compound) | 10.8%
CCCCCCc1cc(N=Nc2ccc(S(=O)(=O)Nc3cc(C)nc(C)n3)cc2)c(O)cc1O | 94.2%
CCN1CCN(c2nc3ccccc3c3c(=O)c4ccccc4sc23)CC1 | -18.5% (active)
COc1ccc(-c2nn(-c3cccc(NC(=O)Nc4ccccc4)c3)cc2-c2ccncc2)cc1Cl | 9.94% (active)
C#Cc1ccc(-n2c(/C=C/c3ccc4ccccc4c3)nc3ncccc3c2=O)cc1 | 1.76% (active)
Cc1ccc(S(=O)(=O)Oc2ccc3c4c(c(=O)oc3c2)CCCCC4)cc1 | 71%
N=C(N)c1ccc(-c2ccc(-c3cccs3)s2)cc1 | 30.3%
COc1cc(-c2cc(/C=C/C(=O)c3ccc(N)cc3)[nH]n2)cc(OC)c1OC | 34.8%
CCOC(=O)C(NC(=O)C(Cl)Cl)C(O)c1ccccc1 (configuration not stated) | 92.6%

tested on: HCT-15 colon; assay: as above; conditions: 10 µM

Compound | growth
COc1ccc(-c2csc(NC(=O)CSc3nc(C)c(-c4ccccc4)n3Nc3ccccc3)n2)cc1 | 44.2%
Cc1cccc(C)c1NC(=O)c1sc2nc3c(cc2c1N)C(=O)CCC3 | 60.3%
CC(=O)CSC(C)=O | 103%
S=C1SCC(c2ccccc2)S1 (configuration not stated) | 100%
CC(=O)N(C)c1ccc(Nc2ccc(Nc3ccc(N(C)C(C)=O)cc3)c3c2C(=O)c2ccccc2C3=O)cc1 | 79.8%
COc1ccc(CN2CCC(N3CCCC3=O)c3cc(Cl)ccc32)cc1 (configuration not stated) | 104%
CN(C)c1ccc(Cc2ccc(N(C)C)cc2Cl)c(Cl)c1 | 101%
Clc1cc2c(c(CSc3nc4ccccc4n4cccc34)c1)OCOC2 | 71.4%
CC(=O)n1c(-c2ccc(Cl)c(Cl)c2)cn(-c2ccc(Cl)cc2)c1=O | 59%
C#Cc1ccc(-n2c(/C=C/c3ccc4ccccc4n3)nc3ncccc3c2=O)cc1 | -18.8% (active)
CSc1nn(-c2ccccc2)c2ncnc(Oc3ccccc3)c12 | 93.2%
COc1ccc(-c2nc(-c3nc4cc(Cl)c(F)cc4[nH]3)c3ccccn23)cc1 | 59.5%
C/C(=N\Nc1nc2ccccc2s1)c1ccncn1 | 18.6%
Nc1cc2c(cc1Cl)-c1ccc([N+](=O)[O-])cc1/C2=N\O | 62.9%
CN(C)CCN1C(=O)c2cccc3cc(N)cc(c23)C1=O | 11.8%
CCCCCCNC(=O)Oc1ccc(/C(=C(/CC)Cc2ccccc2)c2ccc(OCCN3CCCCC3)cc2)cc1 | 39%
Nc1nc(N)c(NC(=O)CNc2ccc(C(=O)O)cc2)c(N)n1 | 112%
COc1ccc(-c2nn(-c3cccc(NC(=O)c4cc(C(F)(F)F)cc(C(F)(F)F)c4)c3)cc2-c2ccncc2)cc1Cl | 73.7%
O=C1/C(=C\c2ccccc2)CN(C(=O)c2ccccc2)C/C1=C\c1ccccc1 | -18.6% (active)
COc1ccc(/C=C2/CN(C(=O)c3ccc(C)cc3)C/C(=C\c3ccc(OC)cc3)C2=O)cc1 | 91.3%

Compound | growth
COc1ccc(S(=O)(=O)NCCCNc2nccc(-c3c(-c4ccc(F)cc4)nc4sccn34)n2)cc1 | 57.2%
COc1ccc(-c2cc(-c3ccc(N(C)C)cc3)c(C#N)c(N3CCCC3)n2)cc1 | 71.4%
CCOC(=O)N/N=C\C(C)=N\NC(=O)OCC | 99.5%
CN(C)Cc1cn(-c2ncc(-c3ccc(C(F)(F)F)cc3)c(NC3CCCCCC3)n2)nn1 | 94.1%
CC(C)=NNc1ncnc2c1ncn2C1OC(CO)C(O)C1O (configuration not stated) | 12.6%
O=C(Nc1cccc(-n2cc(-c3ccncc3)c(-c3ccc(O)c(Cl)c3)n2)c1)c1cc(C(F)(F)F)cc(C(F)(F)F)c1 | 44.9%
CCCC(F)C(=O)O (configuration not stated) | 100%
Nc1nc(Nc2ccccc2)n[nH]1 | 93.8%
COc1ccc(-n2c(SCc3cc(OC)c(OC)c(OC)c3)nc3ccc(C)cc3c2=O)cc1 | 33.6%
O=C(Nc1ccc(CN2CCc3nc4cc(O)c(O)cc4cc32)cc1)c1ccc(Cl)c(Cl)c1 | 101%
CCOCCOCCOCCOCCOCCOCCOCCOCCOCCO (tested in a mixture with another compound) | 22.1%
CCCCCCc1cc(N=Nc2ccc(S(=O)(=O)Nc3cc(C)nc(C)n3)cc2)c(O)cc1O | 103%
CCN1CCN(c2nc3ccccc3c3c(=O)c4ccccc4sc23)CC1 | 31.8%
COc1ccc(-c2nn(-c3cccc(NC(=O)Nc4ccccc4)c3)cc2-c2ccncc2)cc1Cl | 16.6%
C#Cc1ccc(-n2c(/C=C/c3ccc4ccccc4c3)nc3ncccc3c2=O)cc1 | 25.4%
Cc1ccc(S(=O)(=O)Oc2ccc3c4c(c(=O)oc3c2)CCCCC4)cc1 | 41.3%
N=C(N)c1ccc(-c2ccc(-c3cccs3)s2)cc1 | 0.674% (active)
COc1cc(-c2cc(/C=C/C(=O)c3ccc(N)cc3)[nH]n2)cc(OC)c1OC | -22.3% (active)
CCOC(=O)C(NC(=O)C(Cl)Cl)C(O)c1ccccc1 (configuration not stated) | 117%
